Assay results from PubChem BioAssay.
Values joined by “and” are separate entries in the source; they are usually repeats but may differ in a detail not shown here. Equal entries are not always repeated. Active and inactive are the calls of the source. Rule as the data show it: active = parasite load remaining mostly below about 12% (no sharp cut-off); inactive = mostly above about 10%.

Experiment: liver-stage malaria parasite growth inhibition, primary screen, cell-based, HepG2, luciferase luminescence, HepG2 viability (AID 624349);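 also: 100% = mean of DMSO negative control wells on the same plate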
Conditions: P. berghei liver stage in HepG2, luciferase luminescence, concentration not given here; parasite load remaining: stronger effect = lower value; viability: measured here: HepG2 viability without parasites

SMILES	parasite load remaining	viability
NC(N)=NCc1cccc(I)c1	28.4% (inactive) and 43.8% (inactive)	121% and 78.9%
O=C(O)CNC(=O)C(CS)Cc1ccccc1 (stereo not drawn)	144% (inactive) and 78.5% (inactive)	103% and 75.5%
CC(C)(C)[C@]1(O)CCN2C[C@H]3c4ccccc4CCc4cccc(c43)[C@@H]2C1	63.7% (inactive)	156%
COc1ccc(C(=O)NCc2cccnc2)cc1C(=O)NCc1cccnc1	27.2% (inactive) and 91.5% (inactive) and 35% (inactive)	71% and 87.7% and 69.5%
COc1ccc(-c2ccc(N)[n+](CCCC(=O)O)n2)cc1	113% (inactive) and 70.4% (inactive)	102% and 78.3%
Nc1ccc2ncnc(NCCc3ccc(Oc4ccccc4)cc3)c2c1	1.5% (active)	70.6%
COc1ccccc1N1CCN(CCCCNC(=O)c2ccc3ccccc3c2)CC1	110% (inactive) and 55% (inactive)	97.7% and 74.2%
CO[C@H]1C[C@@H]2CC[C@@H](C)[C@@](O)(O2)C(=O)C(=O)N2CCCC[C@H]2C(=O)O[C@H]([C@H](C)C[C@@H]2CC[C@@H](O)[C@H](OC)C2)CC(=O)[C@H](C)/C=C(\C)[C@@H](O)[C@@H](OC)C(=O)[C@H](C)C[C@H](C)/C=C/C=C/C=C/1C	55.9% (inactive)	106%
CC(C)NC[C@H](O)c1ccc(O)c(O)c1	71.3% (inactive)	68.4%
